Measurements taken from the supplement of paper PMC11732987, “Enantioselective OTUD7B fragment discovery through chemoproteomics screening and high-throughput optimisation” (Communications Chemistry, 2025).

Legend:
Assay in all cases: log2 ratio of Biotin-Ahx-Ub-VS probe labelling (fragment/DMSO); higher = less target engagement (more negative = stronger competition), active = hit call of the paper (q ≤ 0.05, log2 ratio ≤ -1)
Conditions in all cases: compound concentration: 200 uM; treatment time: 3 h
ALG13 = molecular target: T1, ALG13 (UniProt Q9NP73)
T1 sequence (whole entry): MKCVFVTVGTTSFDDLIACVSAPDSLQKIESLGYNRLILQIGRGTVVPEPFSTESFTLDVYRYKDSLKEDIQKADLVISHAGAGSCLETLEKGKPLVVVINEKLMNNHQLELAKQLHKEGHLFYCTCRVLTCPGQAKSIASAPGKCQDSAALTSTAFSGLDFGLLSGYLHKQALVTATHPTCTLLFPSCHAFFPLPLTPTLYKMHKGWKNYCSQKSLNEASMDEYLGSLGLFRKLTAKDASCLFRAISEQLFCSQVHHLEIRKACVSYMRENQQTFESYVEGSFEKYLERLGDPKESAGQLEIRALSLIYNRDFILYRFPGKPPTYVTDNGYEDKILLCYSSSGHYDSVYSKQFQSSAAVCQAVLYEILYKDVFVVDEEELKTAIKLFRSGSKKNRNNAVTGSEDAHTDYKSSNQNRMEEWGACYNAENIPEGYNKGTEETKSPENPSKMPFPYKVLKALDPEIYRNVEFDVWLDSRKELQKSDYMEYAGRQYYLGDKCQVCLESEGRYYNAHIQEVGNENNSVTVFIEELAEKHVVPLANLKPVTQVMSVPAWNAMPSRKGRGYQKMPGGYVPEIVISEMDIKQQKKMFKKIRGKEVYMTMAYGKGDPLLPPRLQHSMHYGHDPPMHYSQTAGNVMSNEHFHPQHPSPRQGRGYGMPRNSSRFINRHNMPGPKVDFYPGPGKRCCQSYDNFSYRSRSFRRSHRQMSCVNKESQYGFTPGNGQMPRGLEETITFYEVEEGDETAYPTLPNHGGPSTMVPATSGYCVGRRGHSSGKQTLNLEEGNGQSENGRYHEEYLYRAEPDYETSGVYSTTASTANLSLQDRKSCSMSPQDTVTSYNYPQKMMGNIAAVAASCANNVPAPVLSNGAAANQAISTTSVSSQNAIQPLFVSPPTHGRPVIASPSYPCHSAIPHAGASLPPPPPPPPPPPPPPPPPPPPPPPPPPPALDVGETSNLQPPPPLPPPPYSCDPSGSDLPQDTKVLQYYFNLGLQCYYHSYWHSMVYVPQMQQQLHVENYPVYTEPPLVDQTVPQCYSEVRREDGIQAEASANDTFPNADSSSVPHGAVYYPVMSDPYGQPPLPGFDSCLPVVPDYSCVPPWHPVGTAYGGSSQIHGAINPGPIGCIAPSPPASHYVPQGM
Summary of the method: (§1)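 Using Biotin-Ahx-Ub-VS at 0.5 µM final for 1 h, DUBs were labelled in HEK293T lysate (495 µg per sample) that had first been treated in triplicate with fragment at 200 µM or vehicle for 3 h. NeutrAvidin enrichment, LysC and trypsin digestion and diaPASEF LC-MS/MS followed. Spectronaut label-free quantities were global-median-normalised. Values are average log2 fragment/vehicle ratios by unpaired t-test, using proteins with ≥2 unique peptides.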

ATXN3 = ATXN3 (UniProt P54252)
Summary of the method: as §1

BAP1 = molecular target: T2, BAP1 (UniProt Q92560)
T2 sequence (whole entry): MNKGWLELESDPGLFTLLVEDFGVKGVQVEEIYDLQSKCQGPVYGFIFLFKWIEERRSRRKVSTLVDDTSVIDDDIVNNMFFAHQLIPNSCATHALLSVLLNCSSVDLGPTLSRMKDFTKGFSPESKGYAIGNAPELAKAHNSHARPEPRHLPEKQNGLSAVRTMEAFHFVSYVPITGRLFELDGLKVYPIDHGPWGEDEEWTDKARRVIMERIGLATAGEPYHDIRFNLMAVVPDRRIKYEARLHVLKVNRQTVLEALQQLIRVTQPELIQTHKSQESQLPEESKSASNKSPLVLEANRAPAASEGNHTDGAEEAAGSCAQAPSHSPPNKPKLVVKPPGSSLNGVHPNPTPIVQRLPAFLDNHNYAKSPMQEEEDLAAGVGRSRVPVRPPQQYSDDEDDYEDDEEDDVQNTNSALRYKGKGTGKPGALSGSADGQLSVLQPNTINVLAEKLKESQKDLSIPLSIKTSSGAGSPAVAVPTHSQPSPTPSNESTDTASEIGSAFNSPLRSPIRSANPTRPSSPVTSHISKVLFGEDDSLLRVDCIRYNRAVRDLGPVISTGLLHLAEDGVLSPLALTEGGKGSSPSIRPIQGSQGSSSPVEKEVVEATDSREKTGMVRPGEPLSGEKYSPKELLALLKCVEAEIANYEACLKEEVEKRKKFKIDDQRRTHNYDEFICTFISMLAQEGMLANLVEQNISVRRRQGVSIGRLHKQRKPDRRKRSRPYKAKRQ
Summary of the method: as §1

EIF3F = EIF3F (UniProt O00303)
Summary of the method: as §1

EIF3H = EIF3H (UniProt O15372)
Summary of the method: as §1

FAM105A = molecular target: T3, FAM105A (UniProt Q9NUU6)
T3 sequence (whole entry): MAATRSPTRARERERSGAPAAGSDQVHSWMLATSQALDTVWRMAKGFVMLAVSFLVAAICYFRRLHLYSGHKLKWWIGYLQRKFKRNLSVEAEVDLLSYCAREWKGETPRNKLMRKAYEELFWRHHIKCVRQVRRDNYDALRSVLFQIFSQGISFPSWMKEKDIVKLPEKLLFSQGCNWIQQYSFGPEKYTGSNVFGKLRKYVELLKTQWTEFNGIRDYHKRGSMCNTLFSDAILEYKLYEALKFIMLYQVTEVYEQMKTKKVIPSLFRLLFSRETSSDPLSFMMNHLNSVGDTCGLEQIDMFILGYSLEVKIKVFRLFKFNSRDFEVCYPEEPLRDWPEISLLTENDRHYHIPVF
Summary of the method: as §1

OTUB1 = OTUB1 (UniProt Q96FW1)
Summary of the method: as §1

OTUD4 = molecular target: T4, OTUD4 (UniProt Q01804)
T4 sequence (whole entry): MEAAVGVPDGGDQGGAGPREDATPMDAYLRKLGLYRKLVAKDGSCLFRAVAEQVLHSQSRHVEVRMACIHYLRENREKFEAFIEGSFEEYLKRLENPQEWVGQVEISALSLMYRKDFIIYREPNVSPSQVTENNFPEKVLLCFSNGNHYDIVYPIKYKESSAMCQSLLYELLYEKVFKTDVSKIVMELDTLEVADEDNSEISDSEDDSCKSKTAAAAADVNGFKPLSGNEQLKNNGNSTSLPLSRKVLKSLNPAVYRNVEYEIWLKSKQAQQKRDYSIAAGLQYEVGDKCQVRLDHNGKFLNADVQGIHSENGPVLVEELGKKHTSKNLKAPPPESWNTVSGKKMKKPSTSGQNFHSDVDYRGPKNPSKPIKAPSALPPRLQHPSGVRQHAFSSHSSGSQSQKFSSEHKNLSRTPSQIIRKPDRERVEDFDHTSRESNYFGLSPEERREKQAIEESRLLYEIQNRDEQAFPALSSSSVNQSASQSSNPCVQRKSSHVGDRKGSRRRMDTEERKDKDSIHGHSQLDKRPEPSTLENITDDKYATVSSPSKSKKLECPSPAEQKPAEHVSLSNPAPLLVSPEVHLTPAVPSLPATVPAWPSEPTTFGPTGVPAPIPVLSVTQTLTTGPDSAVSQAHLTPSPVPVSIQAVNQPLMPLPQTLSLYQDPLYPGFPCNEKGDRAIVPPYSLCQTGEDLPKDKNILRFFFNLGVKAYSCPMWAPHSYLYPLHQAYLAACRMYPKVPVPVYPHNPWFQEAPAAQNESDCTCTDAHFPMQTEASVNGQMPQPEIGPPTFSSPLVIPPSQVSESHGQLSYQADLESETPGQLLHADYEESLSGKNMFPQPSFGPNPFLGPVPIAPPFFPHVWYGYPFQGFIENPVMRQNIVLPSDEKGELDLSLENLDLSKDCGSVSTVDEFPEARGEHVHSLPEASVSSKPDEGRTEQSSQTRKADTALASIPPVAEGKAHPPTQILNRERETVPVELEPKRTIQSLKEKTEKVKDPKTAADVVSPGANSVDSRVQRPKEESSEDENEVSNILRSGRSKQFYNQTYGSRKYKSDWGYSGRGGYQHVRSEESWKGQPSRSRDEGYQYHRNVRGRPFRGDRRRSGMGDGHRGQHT
Summary of the method: as §1

OTUD5 = molecular target: T5, OTUD5 (UniProt Q96G74)
T5 sequence (whole entry): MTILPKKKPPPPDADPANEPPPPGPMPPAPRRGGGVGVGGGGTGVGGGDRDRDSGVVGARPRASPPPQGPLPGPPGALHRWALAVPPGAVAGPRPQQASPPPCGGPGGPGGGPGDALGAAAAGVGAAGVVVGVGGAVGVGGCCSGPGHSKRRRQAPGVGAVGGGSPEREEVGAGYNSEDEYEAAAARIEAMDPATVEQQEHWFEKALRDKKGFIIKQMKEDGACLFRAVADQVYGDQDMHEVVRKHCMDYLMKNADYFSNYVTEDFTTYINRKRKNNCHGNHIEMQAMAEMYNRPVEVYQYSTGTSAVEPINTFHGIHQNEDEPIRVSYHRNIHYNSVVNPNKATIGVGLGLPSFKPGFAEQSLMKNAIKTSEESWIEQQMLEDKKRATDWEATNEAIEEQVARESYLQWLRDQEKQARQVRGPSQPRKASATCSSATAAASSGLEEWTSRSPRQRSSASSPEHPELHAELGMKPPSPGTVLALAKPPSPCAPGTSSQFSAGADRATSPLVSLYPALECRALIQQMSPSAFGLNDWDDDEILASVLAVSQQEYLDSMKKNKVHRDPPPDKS
Summary of the method: as §1

Measured: log2 ratio of Biotin-Ahx-Ub-VS probe labelling

Chain of EIF3H (O15372 whole entry): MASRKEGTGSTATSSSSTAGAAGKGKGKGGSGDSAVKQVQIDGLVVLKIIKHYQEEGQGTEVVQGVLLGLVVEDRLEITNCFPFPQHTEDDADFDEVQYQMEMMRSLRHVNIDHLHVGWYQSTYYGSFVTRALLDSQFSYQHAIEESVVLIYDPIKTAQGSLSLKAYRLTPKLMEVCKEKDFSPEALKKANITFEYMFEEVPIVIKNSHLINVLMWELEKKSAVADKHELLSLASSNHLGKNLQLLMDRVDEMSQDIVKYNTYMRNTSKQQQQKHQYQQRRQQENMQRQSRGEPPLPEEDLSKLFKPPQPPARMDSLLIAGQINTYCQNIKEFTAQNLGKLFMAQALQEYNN
Chain of OTUB1 (Q96FW1 whole entry): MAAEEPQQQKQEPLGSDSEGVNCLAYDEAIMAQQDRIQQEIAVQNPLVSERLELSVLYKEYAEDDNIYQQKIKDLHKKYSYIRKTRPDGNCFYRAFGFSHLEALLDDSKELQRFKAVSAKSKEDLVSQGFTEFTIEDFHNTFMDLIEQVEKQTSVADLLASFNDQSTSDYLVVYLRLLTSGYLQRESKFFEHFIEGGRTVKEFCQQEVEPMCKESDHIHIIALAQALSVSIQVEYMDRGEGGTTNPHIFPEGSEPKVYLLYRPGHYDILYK
Chain of ATXN3 (P54252 whole entry): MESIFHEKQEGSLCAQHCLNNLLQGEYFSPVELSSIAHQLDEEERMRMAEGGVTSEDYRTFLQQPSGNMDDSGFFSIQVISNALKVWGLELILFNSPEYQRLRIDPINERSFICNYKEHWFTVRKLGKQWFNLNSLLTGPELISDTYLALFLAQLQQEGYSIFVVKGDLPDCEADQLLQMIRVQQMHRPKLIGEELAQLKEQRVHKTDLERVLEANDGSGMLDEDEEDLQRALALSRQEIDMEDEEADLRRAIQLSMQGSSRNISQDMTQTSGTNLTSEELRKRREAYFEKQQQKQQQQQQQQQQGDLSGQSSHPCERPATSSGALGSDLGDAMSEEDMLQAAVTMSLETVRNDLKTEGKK
Chain of EIF3F (O00303 whole entry): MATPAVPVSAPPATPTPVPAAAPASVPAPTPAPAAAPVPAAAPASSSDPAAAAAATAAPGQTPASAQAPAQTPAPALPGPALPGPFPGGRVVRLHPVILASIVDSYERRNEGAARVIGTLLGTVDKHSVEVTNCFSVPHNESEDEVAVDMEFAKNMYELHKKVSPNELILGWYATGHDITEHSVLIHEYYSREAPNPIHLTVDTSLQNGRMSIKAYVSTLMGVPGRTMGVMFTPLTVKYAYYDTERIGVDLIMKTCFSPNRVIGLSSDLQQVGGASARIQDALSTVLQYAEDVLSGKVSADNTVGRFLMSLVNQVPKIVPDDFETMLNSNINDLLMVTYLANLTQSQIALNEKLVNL

O=C(CCl)NC1CCC2(CC1)OCCO2
inactive: ALG13 0.0856 | ATXN3 -0.347 | BAP1 -0.944 | EIF3F -0.268 | EIF3H 0.0155 | FAM105A 0.137 | OTUB1 -0.114 | OTUD4 -0.376 | OTUD5 -0.414
